# Experiments:
# Test in all cases: DAPPL (digital affinity profiling via proximity ligation, sequencing); 10 mM Tris-HCl pH 7.5, 50 mM NaCl, 1 mM DTT, 4% glycerol, room temperature, 30 min; GST-TFs on glutathione beads, 16-mer random dsDNA library, 0.1% formaldehyde crosslink after washing; high values mean tight binding
# Details in all cases: protein: recombinant; tags: N-terminal GST; dsDNA, one strand shown
# ERF = biological target: T1, ERF (Homo sapiens, UniProt P50548 1-548)
# T1 sequence: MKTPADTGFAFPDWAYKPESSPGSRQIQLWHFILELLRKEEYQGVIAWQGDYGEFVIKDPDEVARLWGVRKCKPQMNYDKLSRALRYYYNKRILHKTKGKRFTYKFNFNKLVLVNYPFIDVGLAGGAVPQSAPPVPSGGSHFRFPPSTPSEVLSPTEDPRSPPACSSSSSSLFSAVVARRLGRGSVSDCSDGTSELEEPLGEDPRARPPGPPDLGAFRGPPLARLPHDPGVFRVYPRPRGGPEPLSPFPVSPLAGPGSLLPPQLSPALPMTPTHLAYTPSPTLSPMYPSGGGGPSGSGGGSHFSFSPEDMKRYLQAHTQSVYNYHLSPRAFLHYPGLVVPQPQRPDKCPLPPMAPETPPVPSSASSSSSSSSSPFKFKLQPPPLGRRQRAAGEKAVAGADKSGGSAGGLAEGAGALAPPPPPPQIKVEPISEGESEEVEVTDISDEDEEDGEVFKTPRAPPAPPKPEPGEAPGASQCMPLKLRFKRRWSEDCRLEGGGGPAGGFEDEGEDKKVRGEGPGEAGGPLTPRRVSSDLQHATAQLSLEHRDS
# Outline: (§1)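 Beads coated with glutathione captured GST-fused human transcription factors that had been expressed in yeast, and the factors were then given DNA barcodes and pooled with a tag-only sample. The pools were incubated with 200 nmole of a random double-stranded 16-mer DNA library in Tris/NaCl/DTT/glycerol buffer for 30 min at room temperature, washed, crosslinked with 0.1% formaldehyde and proximity-ligated with BsaI/T4 ligase at 37 °C for 1 h. PCR amplification and Illumina NextSeq500 sequencing came last. Binding signal is each hexamer's read frequency for a factor divided by its frequency for the tag-only sample.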
# ETV3L = biological target: T2, ETV3L (Homo sapiens, UniProt Q6ZN32 1-361)
# T2 sequence: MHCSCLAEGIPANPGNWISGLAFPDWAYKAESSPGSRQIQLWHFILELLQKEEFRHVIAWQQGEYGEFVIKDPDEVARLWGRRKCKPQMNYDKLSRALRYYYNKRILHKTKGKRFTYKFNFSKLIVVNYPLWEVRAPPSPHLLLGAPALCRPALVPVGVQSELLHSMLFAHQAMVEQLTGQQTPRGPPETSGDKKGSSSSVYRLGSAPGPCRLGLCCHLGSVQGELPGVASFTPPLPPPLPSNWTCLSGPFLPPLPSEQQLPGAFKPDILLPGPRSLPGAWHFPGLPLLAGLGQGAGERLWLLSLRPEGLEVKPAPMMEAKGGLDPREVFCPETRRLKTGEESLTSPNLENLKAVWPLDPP
# Outline: as §1
# ETS2 = biological target: T3, ETS2 (Homo sapiens, UniProt P15036 1-469)
# T3 sequence: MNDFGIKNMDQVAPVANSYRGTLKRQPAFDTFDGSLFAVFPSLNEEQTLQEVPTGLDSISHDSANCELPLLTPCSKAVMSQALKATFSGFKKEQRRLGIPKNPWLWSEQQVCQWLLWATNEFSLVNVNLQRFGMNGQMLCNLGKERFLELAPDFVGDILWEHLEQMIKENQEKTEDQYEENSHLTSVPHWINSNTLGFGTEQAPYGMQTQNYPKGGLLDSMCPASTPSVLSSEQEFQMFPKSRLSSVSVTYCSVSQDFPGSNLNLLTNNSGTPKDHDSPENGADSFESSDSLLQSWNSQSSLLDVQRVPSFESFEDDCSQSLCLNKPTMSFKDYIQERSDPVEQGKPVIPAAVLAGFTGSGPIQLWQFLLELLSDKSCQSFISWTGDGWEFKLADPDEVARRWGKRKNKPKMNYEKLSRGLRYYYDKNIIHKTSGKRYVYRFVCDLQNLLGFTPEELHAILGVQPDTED
# Outline: as §1
# SPDEF = biological target: T4, SPDEF (Homo sapiens, UniProt O95238 1-335)
# T4 sequence: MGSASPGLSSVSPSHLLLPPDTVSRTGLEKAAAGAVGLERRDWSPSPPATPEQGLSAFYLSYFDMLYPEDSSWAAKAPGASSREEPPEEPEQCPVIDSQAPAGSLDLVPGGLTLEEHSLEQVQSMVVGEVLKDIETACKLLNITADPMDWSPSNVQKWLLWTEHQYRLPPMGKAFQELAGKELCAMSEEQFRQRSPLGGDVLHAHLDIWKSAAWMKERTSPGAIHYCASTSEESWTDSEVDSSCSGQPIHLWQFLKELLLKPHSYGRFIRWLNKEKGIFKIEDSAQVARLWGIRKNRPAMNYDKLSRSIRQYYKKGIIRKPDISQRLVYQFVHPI
# Outline: as §1
# ETV7 = biological target: T5, ETV7 (Homo sapiens, UniProt Q9Y603 1-341)
# T5 sequence: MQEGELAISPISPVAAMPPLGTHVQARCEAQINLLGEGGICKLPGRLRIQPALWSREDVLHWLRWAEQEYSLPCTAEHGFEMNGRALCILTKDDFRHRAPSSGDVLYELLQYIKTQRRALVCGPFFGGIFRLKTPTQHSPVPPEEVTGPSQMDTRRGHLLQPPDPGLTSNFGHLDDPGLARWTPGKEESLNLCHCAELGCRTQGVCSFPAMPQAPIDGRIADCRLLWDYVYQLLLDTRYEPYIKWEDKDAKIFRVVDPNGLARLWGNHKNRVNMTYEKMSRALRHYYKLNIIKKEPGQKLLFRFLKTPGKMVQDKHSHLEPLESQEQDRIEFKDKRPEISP
# Outline: as §1
# ELF5 = biological target: T6, ELF5 (Homo sapiens, UniProt Q9UKW6-2 1-255)
# T6 sequence: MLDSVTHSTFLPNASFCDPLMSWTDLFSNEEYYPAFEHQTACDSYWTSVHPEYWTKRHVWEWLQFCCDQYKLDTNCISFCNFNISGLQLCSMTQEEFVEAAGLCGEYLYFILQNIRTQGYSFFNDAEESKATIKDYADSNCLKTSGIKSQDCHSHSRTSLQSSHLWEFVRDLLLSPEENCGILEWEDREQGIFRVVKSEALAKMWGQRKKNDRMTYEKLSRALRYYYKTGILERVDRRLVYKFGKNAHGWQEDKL
# Outline: as §1
# ETV3 = biological target: T7, ETV3 (Homo sapiens, UniProt P41162-2 1-143)
# T7 sequence: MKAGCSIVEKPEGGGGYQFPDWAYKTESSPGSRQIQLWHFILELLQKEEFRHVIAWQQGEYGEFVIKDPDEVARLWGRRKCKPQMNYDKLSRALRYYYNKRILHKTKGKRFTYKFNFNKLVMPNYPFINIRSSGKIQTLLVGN
# Outline: as §1
# ETV6 = ETV6 (Homo sapiens, UniProt P41212 1-452)
# Outline: as §1
# Chain of ETV6 (P41212 whole entry): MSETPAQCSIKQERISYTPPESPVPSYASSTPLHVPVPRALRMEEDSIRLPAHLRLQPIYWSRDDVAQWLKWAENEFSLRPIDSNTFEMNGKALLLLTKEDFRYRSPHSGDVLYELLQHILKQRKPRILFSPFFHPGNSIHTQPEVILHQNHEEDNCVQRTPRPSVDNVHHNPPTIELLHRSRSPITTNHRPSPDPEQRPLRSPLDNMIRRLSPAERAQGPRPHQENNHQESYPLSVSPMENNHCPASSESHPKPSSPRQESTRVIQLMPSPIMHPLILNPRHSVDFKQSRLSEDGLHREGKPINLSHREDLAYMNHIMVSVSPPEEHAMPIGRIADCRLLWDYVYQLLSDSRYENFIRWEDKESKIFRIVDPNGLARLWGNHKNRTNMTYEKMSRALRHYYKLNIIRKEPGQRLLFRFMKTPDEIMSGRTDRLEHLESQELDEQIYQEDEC
sequence,measurement,setting,value
AACCTC,binding signal,ERF,"1.26 fold enrichment (6-mer frequency, TF over GST control)"
same,binding signal,ETV3L,"1.24 fold enrichment (6-mer frequency, TF over GST control)"
same,binding signal,ETS2,"1.18 fold enrichment (6-mer frequency, TF over GST control)"
same,binding signal,SPDEF,"1.07 fold enrichment (6-mer frequency, TF over GST control)"
same,binding signal,ETV7,"1.26 fold enrichment (6-mer frequency, TF over GST control)"
same,binding signal,ELF5,"1.17 fold enrichment (6-mer frequency, TF over GST control)"
same,binding signal,ETV3,"1.2 fold enrichment (6-mer frequency, TF over GST control)"
same,binding signal,ETV6,"1.16 fold enrichment (6-mer frequency, TF over GST control)"
CCCGAT,binding signal,ERF,"1.22 fold enrichment (6-mer frequency, TF over GST control)"
same,binding signal,ETV3L,"1.14 fold enrichment (6-mer frequency, TF over GST control)"
same,binding signal,ETS2,"1.23 fold enrichment (6-mer frequency, TF over GST control)"
same,binding signal,SPDEF,"1.11 fold enrichment (6-mer frequency, TF over GST control)"
same,binding signal,ETV7,"1.24 fold enrichment (6-mer frequency, TF over GST control)"
same,binding signal,ELF5,"1.24 fold enrichment (6-mer frequency, TF over GST control)"
same,binding signal,ETV3,"1.21 fold enrichment (6-mer frequency, TF over GST control)"
same,binding signal,ETV6,"1.06 fold enrichment (6-mer frequency, TF over GST control)"
CTAGTT,binding signal,ERF,"1.34 fold enrichment (6-mer frequency, TF over GST control)"
same,binding signal,ETV3L,"1.23 fold enrichment (6-mer frequency, TF over GST control)"
same,binding signal,ETS2,"1.38 fold enrichment (6-mer frequency, TF over GST control)"
same,binding signal,SPDEF,"1.29 fold enrichment (6-mer frequency, TF over GST control)"
same,binding signal,ETV7,"1.28 fold enrichment (6-mer frequency, TF over GST control)"
same,binding signal,ELF5,"1.22 fold enrichment (6-mer frequency, TF over GST control)"
same,binding signal,ETV3,"1.19 fold enrichment (6-mer frequency, TF over GST control)"
same,binding signal,ETV6,"1.3 fold enrichment (6-mer frequency, TF over GST control)"
TTTGTT,binding signal,ERF,"1.29 fold enrichment (6-mer frequency, TF over GST control)"
same,binding signal,ETV3L,"1.27 fold enrichment (6-mer frequency, TF over GST control)"
same,binding signal,ETS2,"1.26 fold enrichment (6-mer frequency, TF over GST control)"
same,binding signal,SPDEF,"1.33 fold enrichment (6-mer frequency, TF over GST control)"
same,binding signal,ETV7,"1.18 fold enrichment (6-mer frequency, TF over GST control)"
same,binding signal,ELF5,"1.27 fold enrichment (6-mer frequency, TF over GST control)"
same,binding signal,ETV3,"1.34 fold enrichment (6-mer frequency, TF over GST control)"
same,binding signal,ETV6,"1.34 fold enrichment (6-mer frequency, TF over GST control)"
AATGAT,binding signal,ERF,"1.18 fold enrichment (6-mer frequency, TF over GST control)"
same,binding signal,ETV3L,"1.24 fold enrichment (6-mer frequency, TF over GST control)"
same,binding signal,ETS2,"1.12 fold enrichment (6-mer frequency, TF over GST control)"
same,binding signal,SPDEF,"1.13 fold enrichment (6-mer frequency, TF over GST control)"
same,binding signal,ETV7,"1.2 fold enrichment (6-mer frequency, TF over GST control)"
same,binding signal,ELF5,"1.06 fold enrichment (6-mer frequency, TF over GST control)"
same,binding signal,ETV3,"1.21 fold enrichment (6-mer frequency, TF over GST control)"
same,binding signal,ETV6,"1.24 fold enrichment (6-mer frequency, TF over GST control)"
TCGCTC,binding signal,ERF,"1.35 fold enrichment (6-mer frequency, TF over GST control)"
same,binding signal,ETV3L,"1.37 fold enrichment (6-mer frequency, TF over GST control)"
same,binding signal,ETS2,"1.32 fold enrichment (6-mer frequency, TF over GST control)"
same,binding signal,SPDEF,"1.19 fold enrichment (6-mer frequency, TF over GST control)"
same,binding signal,ETV7,"1.02 fold enrichment (6-mer frequency, TF over GST control)"
same,binding signal,ELF5,"1.25 fold enrichment (6-mer frequency, TF over GST control)"
same,binding signal,ETV3,"1.11 fold enrichment (6-mer frequency, TF over GST control)"
same,binding signal,ETV6,"1.28 fold enrichment (6-mer frequency, TF over GST control)"
CTCCTT,binding signal,ERF,"1.86 fold enrichment (6-mer frequency, TF over GST control)"
same,binding signal,ETV3L,"1.76 fold enrichment (6-mer frequency, TF over GST control)"
same,binding signal,ETS2,"1.76 fold enrichment (6-mer frequency, TF over GST control)"
same,binding signal,SPDEF,"1.64 fold enrichment (6-mer frequency, TF over GST control)"
same,binding signal,ETV7,"1.75 fold enrichment (6-mer frequency, TF over GST control)"
same,binding signal,ELF5,"1.89 fold enrichment (6-mer frequency, TF over GST control)"
same,binding signal,ETV3,"1.95 fold enrichment (6-mer frequency, TF over GST control)"
same,binding signal,ETV6,"1.76 fold enrichment (6-mer frequency, TF over GST control)"
ATACAC,binding signal,ERF,"1.32 fold enrichment (6-mer frequency, TF over GST control)"
same,binding signal,ETV3L,"1.18 fold enrichment (6-mer frequency, TF over GST control)"
same,binding signal,ETS2,"1.16 fold enrichment (6-mer frequency, TF over GST control)"
same,binding signal,SPDEF,"1.28 fold enrichment (6-mer frequency, TF over GST control)"
same,binding signal,ETV7,"1.21 fold enrichment (6-mer frequency, TF over GST control)"
same,binding signal,ELF5,"1.15 fold enrichment (6-mer frequency, TF over GST control)"
same,binding signal,ETV3,"1.17 fold enrichment (6-mer frequency, TF over GST control)"
same,binding signal,ETV6,"1.12 fold enrichment (6-mer frequency, TF over GST control)"

# Reference: PMC7862700, “An all-to-all approach to the identification of sequence-specific readers for epigenetic DNA modifications on cytosine”
